A selection: hits, their analogues and other compounds. The true share with any hit is near 6.3%.
tim10-1 inh = growth inhibitors of tim10-1 mutant yeast, primary screen, luminescence, uHTS; inhibition, % at 20 µM; hit rate 2.2% among 330,000; S. cerevisiae tim10-1 ts strain growth, BacTiter-Glo, 24 h;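 active means inhibition of at least 40%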;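 further: mutant grown at 25 °C; 0% = DMSO wells with yeast and 100% = wells holding no yeast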
tim23-1 inh = growth inhibitors of tim23-1 mutant yeast, primary screen, luminescence, uHTS | S. cerevisiae tim23-1 growth, BacTiter-Glo luminescence, 24 h | inhibition, % at 20 µM | hit rate 1.3% among 330,000;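 active means growth inhibition of the mutant yeast at or above 50%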;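 further: temperature-sensitive mutant grown at 25 °C; plate controls were DMSO-treated mutant yeast for no effect and medium wells lacking yeast for full effect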
TIM10 inh = growth inhibitors of isogenic TIM10 control yeast, primary screen, counter-screen for tim10-1 yeast inhibitor project, luminescence, uHTS. S. cerevisiae TIM10 strain growth, BacTiter-Glo luminescence, 24 h. inhibition, % at 10 µM. hit rate 1.4% among 330,000. AID 463195, 2010;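 active means inhibition of 40% or more at the single tested concentration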;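 further: wild-type TIM10 isogenic control strain grown at permissive 25 °C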
MPTP inh = mitochondrial permeability transition pore inhibitors, primary screen, biochemical, isolated mouse mitochondria, absorbance | Ca2+ swelling absorbance, 30 min | inhibition, % at 10 µM | hit rate 1.4% among 360,000;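 active means inhibition of 50% or more, scaled per plate between neutral and stimulator controls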;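 further: 0% = DMSO wells given calcium and 100% = 1 mM EGTA wells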
Mdm2 MdmX PPI = inhibitors of human Mdm2-MdmX association, primary screen, cell-based, luminescence, split luciferase, SaOS-2, uHTS. Protein Mdm4 (Homo sapiens) + E3 ubiquitin-protein ligase Mdm2 (Homo sapiens), …. SaOS-2 split-luciferase Mdm2/MdmX complementation. inhibition, % at 8 µM. hit rate 3% among 330,000;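 active means inhibition of at least 50% at 8 µM in the primary screen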
Mdm2-MdmX conf = Mdm2-MdmX complex disruptors, retested hits, confirmation, luminescence, single concentration. shares compounds with Mdm2 MdmX PPI. Mdm2-MdmX binding, luminescent assay. inhibition, % at 8 µM. hit rate 55% among 10,000. AID 489028, 2010; in the data active means inhibition above about 40%
FLuc counter = full-length luciferase signal inhibition, confirmation, counter-screen for Mdm2/MdmX interaction inhibitor project, cell-based, single concentration, SaOS-2; shares compounds with Mdm2 MdmX PPI; SaOS-2 full-length luciferase counterscreen, luminescence; inhibition, % at 8 µM; hit rate 77% among 6,200;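 active means mean inhibition at 8 µM reaching about 37%, which flags the compound as non-specific, limit read from the data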;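 further: p53-null SaOS-2 cells with luciferase driven by a doxycycline-inducible promoter; compound on cells about two nights before reading with doxycycline added after day one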
An asterisk follows results filed as active.

What do the screens show for `c1ccc2c(c1)nnn1c3ccccc3nc21`?
tim10-1 inh: 38; tim23-1 inh: 19; TIM10 inh: -1; Mdm2 MdmX PPI: -129

Results for CCCn1ncc(CN2CCC(C(=O)Nc3cccc(-c4cccc(F)c4)c3)CC2)c1C ?
tim10-1 inh: 6; tim23-1 inh: -31; TIM10 inh: 16; MPTP inh: 0; Mdm2 MdmX PPI: 87*; Mdm2-MdmX conf: 46*; FLuc counter: 71*

Results for Cc1cc(C(=O)N/N=C/c2cc(Br)ccc2OC(=O)c2ccccc2)n[nH]1 ?
tim10-1 inh: -8; tim23-1 inh: 4; TIM10 inh: 1; MPTP inh: 0; Mdm2 MdmX PPI: 51*; Mdm2-MdmX conf: 39; FLuc counter: 19

How did O=C(NCc1ccco1)Nc1ccc2nsnc2c1 do in these assays?
tim10-1 inh: 2; tim23-1 inh: -2; TIM10 inh: 3; MPTP inh: 2; Mdm2 MdmX PPI: 9

How did Cc1ccc2[nH]c(-c3cccc(F)c3)cc(=O)c2c1 do in these assays?
tim10-1 inh: -23; tim23-1 inh: -7; TIM10 inh: -4; MPTP inh: -1; Mdm2 MdmX PPI: 58*; Mdm2-MdmX conf: 71*; FLuc counter: 95*

Results for COc1ccc(CN2C(=O)CSCC2(C)C(=O)NCc2ccccc2)cc1 (centres undefined) ?
MPTP inh: -1

What do the screens show for `CN(C)CC(CCC(CN(C)C)C(O)(c1ccccc1)c1ccccc1)C(O)(c1ccccc1)c1ccccc1` (centres undefined)?
tim10-1 inh: 19; tim23-1 inh: 25; TIM10 inh: 8; Mdm2 MdmX PPI: 100*; Mdm2-MdmX conf: 99*; FLuc counter: 52*

How did O=C(OCc1cn([C@@H]2C[C@H](c3ccccc3)N(Cc3cccs3)C[C@H]2O)nn1)c1ccccc1 do in these assays?
MPTP inh: 0

What do the screens show for `CCc1nc(Nc2ccc(O)cc2)c2oc3ccccc3c2n1`?
tim10-1 inh: 5; tim23-1 inh: 45; TIM10 inh: 4; MPTP inh: 2; Mdm2 MdmX PPI: 51*; Mdm2-MdmX conf: 2

Results for Cc1cccc(N2C(=O)CN(Cc3sccc3C)C2=S)c1 ?
tim10-1 inh: 21; tim23-1 inh: 40; TIM10 inh: 31; MPTP inh: -3; Mdm2 MdmX PPI: 25

How did O=C(O)c1cccc(COc2ccc3c(c2)CCC3)c1 do in these assays?
tim10-1 inh: 2; tim23-1 inh: 22; TIM10 inh: -5; MPTP inh: 0; Mdm2 MdmX PPI: 68*; Mdm2-MdmX conf: 78*; FLuc counter: 24

How did COc1cc2c(c(OC)c1OC)-c1ccc(N(C)CC(OC)OC)c(=O)cc1[C@@H](NC(C)=O)CC2 do in these assays?
tim10-1 inh: 17; tim23-1 inh: 12; TIM10 inh: 6; MPTP inh: -1; Mdm2 MdmX PPI: 68*; Mdm2-MdmX conf: 63*; FLuc counter: 132*

How did Cc1cccc(C)c1-n1nnnc1C1(C)CCC(=O)N1CC(F)(F)F (centres undefined) do in these assays?
MPTP inh: 1

How did CCN1C(=O)c2cccc3c(NC(=O)c4ccc5c(c4)OCCO5)ccc1c23 do in these assays?
tim10-1 inh: 4; tim23-1 inh: 17; TIM10 inh: 8; MPTP inh: 0; Mdm2 MdmX PPI: 51*; Mdm2-MdmX conf: 4

How did COc1ccc(-c2oc(=O)c3cc(OC)c(OC)cc3c2/C=C/c2ccc(F)cc2)cc1 do in these assays?
tim10-1 inh: 17; tim23-1 inh: 14; TIM10 inh: 5; MPTP inh: 1; Mdm2 MdmX PPI: 29

Results for CC(=O)c1ccc(NC(=O)c2ccc(C)c(Br)c2)cc1 ?
tim10-1 inh: 24; tim23-1 inh: -1; TIM10 inh: 19; MPTP inh: 13; Mdm2 MdmX PPI: -160

What do the screens show for `CCCNC(=O)C1(C)CCN(Cc2cc(-c3ccccc3)on2)C1` (centres undefined)?
MPTP inh: 0

How did Cc1c(-c2cccc(Cl)c2)nc2ccccc2c1C(=O)OC/C(O)=C(\C#N)c1nc2ccccc2[nH]1 do in these assays?
tim10-1 inh: 14; tim23-1 inh: 7; TIM10 inh: -5; MPTP inh: 6; Mdm2 MdmX PPI: 70*; Mdm2-MdmX conf: 11

Results for COc1ccc(OC)c(-n2nnnc2SCC(=O)Nc2ccc3c(c2)OCCO3)c1 ?
tim10-1 inh: -3; tim23-1 inh: -2; TIM10 inh: -3; MPTP inh: 1; Mdm2 MdmX PPI: 82*; Mdm2-MdmX conf: 1

Results for CCOc1cc(/C=C2\C(=O)ON=C2c2ccccc2)ccc1OC ?
tim10-1 inh: 24; tim23-1 inh: 20; TIM10 inh: -4; MPTP inh: 1; Mdm2 MdmX PPI: 18

How did CCC1OC(C(C)C)Cc2[nH][nH]c(=O)c21 (centres undefined) do in these assays?
MPTP inh: 0

How did CN1CCN(Cc2c(O)ccc3cc(Br)ccc23)CC1 do in these assays?
tim10-1 inh: 30; tim23-1 inh: 17; TIM10 inh: 1; Mdm2 MdmX PPI: 51*; Mdm2-MdmX conf: 8

How did CCCCN(C)CCCNC(=O)c1cn(CC)c2ccc(S(=O)(=O)N3CCc4ccccc4C3)cc2c1=O do in these assays?
tim10-1 inh: -9; tim23-1 inh: 9; TIM10 inh: -5; MPTP inh: -4; Mdm2 MdmX PPI: 54*; Mdm2-MdmX conf: 24

What do the screens show for `Cc1cc(Br)ccc1SCC(=O)OCC(O)=C(C#N)c1nc2ccccc2[nH]1`?
MPTP inh: 0

How did CC[C@]12C(=O)N(C)C[C@H]([C@@H]3C(=O)N(C)C(=O)[C@@H]31)N2C(=O)c1ccc(C)cc1 do in these assays?
MPTP inh: 1

What do the screens show for `COc1ccc(-n2c(C)c(C(C)=O)c3cc(OC(C)=O)ccc32)cc1`?
tim10-1 inh: 28; tim23-1 inh: 38; TIM10 inh: 17; MPTP inh: 0; Mdm2 MdmX PPI: 82*; Mdm2-MdmX conf: 86*; FLuc counter: 6

Results for Cc1nc2c(C)cccc2cc1C(=O)N/N=C/c1ccc(C(=O)O)cc1 ?
tim10-1 inh: 3; tim23-1 inh: 4; TIM10 inh: 16; MPTP inh: -1; Mdm2 MdmX PPI: -15

What do the screens show for `COc1ccc(NS(=O)(=O)c2cccs2)cn1`?
tim10-1 inh: 7; tim23-1 inh: 13; TIM10 inh: -6; MPTP inh: 2; Mdm2 MdmX PPI: 79*; Mdm2-MdmX conf: 12

Screening results from PubChem BioAssay.
